This is an account of results in PubChem BioAssay (NCI).

Some test systems named below: T-47D breast; BT-549 breast; MDA-MB-435 melanoma; SW-620 colon; MCF7 breast; HCT-116 colon; HCC-2998 colon; KM12 colon.
Common to all, as to assay: NCI-60 one-dose screen, 48 h (100 = growth as untreated, 0 = no growth, -100 = all killed)
Common to all, as to conditions: 10 µM unless noted

About 83,000 compounds went through this panel and 20% of them were active in at least one assay; those are over-represented in the sample as a whole.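 Assay: single dose, 48 h. Readout: percent growth (0 = no net growth; negative = cell death). Active: <10.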 Values without a mark were called inactive. Active and inactive are the calls of the source.

Take `COc1ccc(-c2nc3ccc(Cc4ccc5nc(-c6ccc(OC)cc6)[nH]c5c4)cc3[nH]2)cc1`: the growth was 20.8% in the experiment with T-47D breast; 84.5% in the experiment on BT-549 breast; 35.3% in the experiment with MDA-MB-435 melanoma; 31.2% in the experiment on SW-620 colon; -13.5% (active) in the experiment on MCF7 breast; 39.4% in the experiment with HCT-116 colon. For the same compound, the growth was 35.8% in the experiment with HCC-2998 colon and 49.1% with KM12 colon.

Take `COC1=CC(c2ccc[nH]2)=N/C1=C\c1[nH]c(C)c(C(=O)CCCCCCCCC(=O)O[C@H]2CC[C@H]3C4CCc5cc(O)ccc5C4CC[C@]23C)c1C` (stereo partly drawn): the growth in the experiment with T-47D breast is 29.8%; in the experiment with BT-549 breast, 38.3%; with MDA-MB-435 melanoma it was 14.3%; with SW-620 colon it was 6.58% (active); in the experiment with MCF7 breast it was 24.1%; in the experiment on HCT-116 colon, 7.77% (active). The growth with HCC-2998 colon was 26.2%; with KM12 colon, 17.5%.

Regarding `COc1ccc(C2CC(c3cccc(Nc4ccnc5cc(Cl)ccc45)c3)=NN2c2ccc(Cl)cc2)cc1` (stereo not drawn), the growth in the experiment on T-47D breast was 40.6%; in the experiment on BT-549 breast, 56.7%; with MDA-MB-435 melanoma, 30.6%; in the experiment with SW-620 colon, 30.7%; in the experiment on MCF7 breast it was 65%; in the experiment on HCT-116 colon, 66.3%. For the same compound, the growth is 7.59% (active) with HCC-2998 colon and 22.2% in the experiment on KM12 colon.

For `COc1ccc(C(=O)C(CN(C)C)c2ccccc2)cc1` (stereo not drawn), the growth was 9.93% (active) with T-47D breast; 12.9% in the experiment on BT-549 breast; 25.4% in the experiment with MDA-MB-435 melanoma; -84.7% (active) in the experiment with SW-620 colon; -1.32% (active) in the experiment on MCF7 breast; -99.1% (active) with HCT-116 colon. The growth in the experiment on HCC-2998 colon was 93.9%; in the experiment with KM12 colon, 6.49% (active).

With `Nc1nc(N)c2c(n1)NC(c1sc(Cl)nc1Cl)CC(c1ccccc1)=N2` (stereo not drawn), the growth in the experiment on T-47D breast is 43.6%; in the experiment on BT-549 breast, 44.5%; in the experiment with MDA-MB-435 melanoma it was 2.29% (active); in the experiment with SW-620 colon, 19.3%; in the experiment with MCF7 breast, 31.3%; with HCT-116 colon it was 21.4%. The growth was 74.3% with HCC-2998 colon and 47.9% with KM12 colon.

As to `O=C1Nc2ccccc2/C1=C/c1c[nH]c2ccccc12`, the growth was 68.3% with T-47D breast; 73.5% in the experiment on BT-549 breast; 92.3% in the experiment on MDA-MB-435 melanoma; 100% with SW-620 colon; 63.2% in the experiment with MCF7 breast; 79.2% in the experiment with HCT-116 colon. Moreover, the growth with HCC-2998 colon was 98.6%; in the experiment with KM12 colon it was 23.1%.

Turning to `COc1ccc(C2=NN(C=O)C(c3ccc(OS(=O)(=O)c4ccc(C)cc4)c(OC)c3)C2)cc1` (stereo not drawn), the growth is 40.3% in the experiment with T-47D breast; 46.4% in the experiment on BT-549 breast; 14.1% in the experiment with MDA-MB-435 melanoma; 48.3% in the experiment with SW-620 colon; 40.2% in the experiment on MCF7 breast; 45.8% in the experiment with HCT-116 colon. In addition, the growth with HCC-2998 colon was 74.1%; with KM12 colon it was 54.5%.

With `NC(N)=N/N=C/c1ccccc1`, the growth is 94% in the experiment with T-47D breast; 102% with BT-549 breast; 93.6% in the experiment with MDA-MB-435 melanoma; 104% with SW-620 colon; 93% in the experiment on MCF7 breast; 92.8% in the experiment on HCT-116 colon. For the same compound, the growth with HCC-2998 colon was 98.1%; in the experiment with KM12 colon, 103%.

For the compound `CCCNC(=S)N/N=C(\C)c1ccccn1`, the growth in the experiment on T-47D breast was 37.2%; with BT-549 breast, 32.4%; in the experiment on MDA-MB-435 melanoma it was 49%; in the experiment on SW-620 colon, 33.4%; with MCF7 breast, 6.77% (active); with HCT-116 colon, 4.71% (active). For the same compound, the growth in the experiment with HCC-2998 colon was 44.2%; with KM12 colon it was 32%.

With `CN(C)c1ccc(/C=N/Nc2nnc3n2N=C(c2ccc(Cl)cc2)CS3)cc1`, the growth is 84.2% in the experiment on T-47D breast; 90.3% in the experiment on BT-549 breast; 97.5% with MDA-MB-435 melanoma; 102% with SW-620 colon; 77.4% with MCF7 breast; 99% with HCT-116 colon. Also, the growth in the experiment with HCC-2998 colon was 106%; in the experiment with KM12 colon, 101%.

As to `COc1cc(CN2CCO[C@H](COc3cccc(F)c3)C2)ccc1Cl`, the growth is 28.2% in the experiment with T-47D breast; 50.2% in the experiment on BT-549 breast; 29.2% with MDA-MB-435 melanoma; 47.4% in the experiment with SW-620 colon; 26.7% with MCF7 breast; 27.1% in the experiment with HCT-116 colon. The growth is 49.3% with HCC-2998 colon and 69% in the experiment on KM12 colon.

Take `COCCOCCOCc1n(Cc2ccc3ccccc3n2)c2ccccc2[n+]1Cc1ccc2ccccc2c1`: the growth was 4.77% (active) in the experiment with T-47D breast; -9.56% (active) in the experiment on BT-549 breast; -21.9% (active) in the experiment on MDA-MB-435 melanoma; 12.4% in the experiment with SW-620 colon; 4.87% (active) in the experiment with MCF7 breast; 7.79% (active) in the experiment on HCT-116 colon. Further, the growth with HCC-2998 colon is 12.8%; in the experiment with KM12 colon, -41.5% (active).

As for `CCN(CC)CCCC(C)Nc1cnc(C(=O)Nc2cccc3ccc(OC)nc23)cn1` (stereo not drawn), the growth is 83.9% in the experiment on T-47D breast; 83.2% in the experiment with BT-549 breast; -58.2% (active) in the experiment on MDA-MB-435 melanoma; 2.12% (active) with SW-620 colon; 20.1% in the experiment with MCF7 breast; -36% (active) with HCT-116 colon. Moreover, the growth is 90.9% in the experiment on HCC-2998 colon and 36.3% in the experiment with KM12 colon.

Turning to `CCC(C)C1NC(=O)c2nc(oc2-c2ccccc2)-c2csc(n2)-c2csc(n2)-c2nc(oc2C)-c2coc(n2)CNC(=O)C(C(C)CC)NC1=O` (stereo not drawn), the growth in the experiment on T-47D breast was -62.5% (active); in the experiment with BT-549 breast, -78.4% (active); with MDA-MB-435 melanoma, -87.5% (active); with SW-620 colon, -82.6% (active); in the experiment on MCF7 breast it was -68.6% (active); in the experiment on HCT-116 colon it was -59% (active). Besides, the growth in the experiment on HCC-2998 colon was -80.1% (active); in the experiment on KM12 colon, -73.9% (active).

Consider `CCCCN(CCCC)CCCN=c1nc2c(c(N)n1-c1ccccc1)c(=S)n(-c1ccccc1)c(=S)n2-c1ccccc1`, for which the growth was -62.1% (active) in the experiment with T-47D breast; -90.6% (active) in the experiment on BT-549 breast; -100% (active) in the experiment with MDA-MB-435 melanoma; -100% (active) with SW-620 colon; -88.1% (active) in the experiment with MCF7 breast; -25% (active) in the experiment with HCT-116 colon. For the same compound, the growth with HCC-2998 colon is -91.5% (active); in the experiment with KM12 colon it was -100% (active).

As to `Cc1ccc2oc(=O)cc(-c3nc4ccc([N+](=O)[O-])cc4[nH]3)c2c1`, the growth in the experiment on T-47D breast was 25.4%; in the experiment with BT-549 breast, 42.4%; with MDA-MB-435 melanoma it was 64.6%; in the experiment with SW-620 colon it was 78.1%; with MCF7 breast, 57.2%; in the experiment with HCT-116 colon it was 8.52% (active). Also, the growth with HCC-2998 colon is 67.2%; with KM12 colon, 59.7%.
